Assay outcomes deposited in PubChem BioAssay by National Center for Advancing Translational Sciences (NCATS).
Compounds with a hit are over-represented: about 11% of the library has one in this group of screens.
HPGD block = blocks human HPGD enzyme activity; P15428; purified HPGD, NADH fluorescence kinetic, PGE2 substrate; Potency, µM, for inactives: at the highest dose activity change, negative = inhibition, most hits filed as inhibitors; hit rate 4.3% among 150,000; AID 894; further: potency means the concentration at half of the fitted maximal effect
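NADH formation kinetics: reaction with 30 uM PGE2 and 1 mM NAD+ (final), 20 nM enzyme, Tris-HCl pH 8 with Tween 20, after 15 min compound preincubation at room temperature. Fluorescence change, last versus first of five reads.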
IMPase inh = membrane-permeable compound that blocks inositol monophosphatase; P97697; CHO-M1 cells, IP1 accumulation, HTRF TR-FRET ratio; inhibition (IP1 accumulation), % at 46.1 µM; 120,000 tested, under 10 active; AID 901; active means well fitted curve in the direction sought with a large enough effect in the signal ratio, not every such curve was filed as active; inconclusive means small, poorly fitted or top-dose-only effect, or a change in a side signal; inactive means no such curve, though single readings can be large or run the other way; the % refers to the signal ratio;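 further: cells stimulated with carbachol in lithium chloride buffer; plate controls were DMSO basal wells for no effect and reference inhibitor wells for full effect; higher means more IMPase inhibition seen as more IP1 and lower FRET ratio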
Target sequence (P97697 whole entry, looked up): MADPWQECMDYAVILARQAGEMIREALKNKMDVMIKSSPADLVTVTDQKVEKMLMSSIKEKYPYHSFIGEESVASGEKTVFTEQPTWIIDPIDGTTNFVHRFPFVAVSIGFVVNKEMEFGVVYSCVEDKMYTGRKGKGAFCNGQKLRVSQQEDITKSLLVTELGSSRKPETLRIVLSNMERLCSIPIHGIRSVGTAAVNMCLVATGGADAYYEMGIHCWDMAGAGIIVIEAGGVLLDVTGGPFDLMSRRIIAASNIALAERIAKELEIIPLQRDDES
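Elevated IP1 in lysates lowers TR-FRET signal (665/620 ratio and 620 channel reported). Cells were CHO-M1, given carbachol (50 uM as added) plus 50mM LiCl, pH 7.4, 30 min, 37C; compounds titrated up to 46 uM; AC50 by Hill equation.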
IMPase Li cell = IMPase inhibition in cells with lithium potentiation; CHO-M1 cells, IP1 TR-FRET (IP-One), carbachol + lithium; hit rate 0.35% among 210,000; Potency, µM (titrated, usually from 59.4 µM), inactives show at the top dose activity, negative = IMPase inhibition, most hits filed as inhibitors; AID 1457; active means well fitted inhibition curve with a large enough effect; inconclusive means small, poorly fitted or top-dose-only effect; inactive means no such curve, though single readings can be large or run the other way;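 further: IP1 builds up when IMPase is blocked and the TR-FRET signal falls; potency means the concentration at half of the fitted maximal effect; plate controls were basal vehicle for no effect and high inhibitor control for full effect; nearly all actives have a fitted effect of over 50% in size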
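Test compounds were applied to CHO-M1 cells previously cultured for 16–30 h at 2000 per well. A small lithium amount accompanied them; after 30 min at 37C, IP1 was quantified by TR-FRET.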
PNC assembly inh = perinucleolar compartment assembly inhibition; PC3M PTB-GFP, PNC prevalence imaging, 16 h; hits give low values; activity change (PNC), negative = inhibition, % at 10 µM; hit rate 3.1% among 140,000;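 active means readout at or below -70, meaning at least 70% loss of cells showing the perinucleolar compartment, a nuclear body marking cancer cells; inconclusive means readout between -30 and a set limit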;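 further: plate controls were DMSO wells for no effect and camptothecin positive control wells for full effect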
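Read-out is percentage of cells bearing a perinucleolar compartment, from automated 20x imaging of fixed, Hoechst-stained PC3M PTB-GFP cells. Cells were seeded 4 h, then exposed 16 h to compound (23 nl of library stock) in duplicate plates.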
ALDH1A1 block = inhibitors of human aldehyde dehydrogenase 1A1; P00352; Purified ALDH1A1, NADH fluorescence, propionaldehyde substrate; Potency, µM (titrated, usually from 75.3 µM), inactives show at the top dose activity, negative = inhibition, most hits filed as inhibitors; hit rate 7.3% among 220,000; AID 1030;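 further: potency means the concentration at half of the fitted maximal effect; plate controls were no enzyme wells and a reference inhibitor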
Target sequence (P00352 whole entry, looked up): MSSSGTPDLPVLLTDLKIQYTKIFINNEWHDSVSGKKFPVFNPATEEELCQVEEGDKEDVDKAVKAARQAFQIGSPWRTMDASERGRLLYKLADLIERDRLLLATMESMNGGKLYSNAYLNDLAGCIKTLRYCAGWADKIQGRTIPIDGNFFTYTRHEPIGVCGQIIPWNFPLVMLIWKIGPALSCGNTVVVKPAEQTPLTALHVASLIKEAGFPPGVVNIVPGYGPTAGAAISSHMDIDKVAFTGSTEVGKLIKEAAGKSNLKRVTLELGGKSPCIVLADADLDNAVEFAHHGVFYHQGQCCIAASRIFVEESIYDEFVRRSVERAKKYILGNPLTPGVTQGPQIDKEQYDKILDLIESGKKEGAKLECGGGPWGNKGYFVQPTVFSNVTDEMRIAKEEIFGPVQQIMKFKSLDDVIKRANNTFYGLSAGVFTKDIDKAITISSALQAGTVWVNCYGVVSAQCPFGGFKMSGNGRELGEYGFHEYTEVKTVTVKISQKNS
* marks the source's active call; other numbers are inactive results; ? = inconclusive; . = no result shown; ! = a repeat was not active; [ ] = another dose, or the depositor's remark. Unless noted, the call rests on the fitted dose curve; in most records, active means well fitted inhibition curve with a large enough effect (not every such curve was filed as active); inconclusive means small, poorly fitted or top-dose-only effect, or another doubt; inactive means no such curve, though single readings can be large or run the other way. Unless noted, on the % scale 0 is the no-effect control and ±100 the full control effect.

SMILES	HPGD block	IMPase inh	IMPase Li cell	PNC assembly inh	ALDH1A1 block
O=C(On1c(-c2ccccc2)nc2ccccc2c1=O)c1ccco1	?	11	2%[38.3 µM]	10	8.9µM*
COc1ccc(-c2cc(-c3ccccc3)c(C#N)c(=S)[nH]2)cc1	.	.	-23%	.	?
CSCCC(NS(=O)(=O)/C=C/c1ccccc1)C(=O)O (configuration not stated)	.	.	1%	.	5%
O=C1COc2ccc(C(=O)/C=C/c3ccccc3)cc2N1	-23%	.	-3%	-6	?
O=C(COc1ccc(Br)cc1Cl)NC1CCCCC1	11µM*	.	8%	19	6%
COCCN1CC(O)=C(c2nc3ccccc3c(=O)[nH]2)C1=N	?	-6	1%	-100*	?
CCCC(=O)OCC(=O)Nc1ccc2[nH]c(=O)[nH]c2c1	.	.	-2%	.	-5%
COc1ccc(C(=O)N2CCC3(CCCN(C)C3)CC2)cc1	-7%	.	-3%	.	2%
COc1ccc2c(c1)Cc1sc(NC(=O)c3cccnc3)nc1-2	.	.	11%	.	3.5µM*
COc1ccc(C2C(C(C)=O)=C(Nc3ccccc3)CC(C)(O)C2C(C)=O)cc1OC (configuration not stated)	-17%	5	16%	-119*	?
Cc1ccc(F)cc1NC(=O)c1cnccn1	.	.	-4%	.	-1%
CCOC(=O)C1=NNC2C(=O)N(C3CCCCC3)C(=O)C12 (configuration not stated)	-5%	21	-12%[38.3 µM]	-11	13µM*
O=C(NNC(=S)NC(=O)c1cccnc1)c1ccccc1	-11%	-1	-2%[38.3 µM]	27	-6%
O=C(NCc1cccnc1)/C(=C\c1ccc(-c2ccc(Cl)c(Cl)c2)o1)S(=O)(=O)c1ccccc1	?	14	8%	-81*	-3%
CC1CCN(C(=O)CSc2nnc(CSc3ncccn3)n2C)CC1	-15%	-4	4%[38.3 µM]	32	2%
COc1ccc2c(c1)O[C@@H](c1cccc(C(F)(F)F)c1)[C@H](OC(=O)NC1CCCC1)C2=O	-12%	.	4%	.	-7%
CCn1ccnc1CN(C)Cc1cn[nH]c1-c1ccc(OC)c(F)c1	.	.	1%	.	3%
Cc1cccc(N2CCN(CC(O)COCc3cccs3)CC2)c1C (configuration not stated)	.	-9	.	-115*	-10%
O=C(O)c1n[nH]c2c1CCCCC2	-3%	-7	8%[38.3 µM]	-89*	4%
COCCNC(=O)Cn1c(=O)n(CCCCCC(=O)NCc2ccc3c(c2)OCO3)c(=O)c2sccc21	.	.	15%	.	-1%
COc1ccc(NC(=O)Cc2cccs2)c(OC)c1	-23%	2	6%[38.3 µM]	?	6%
COC(=O)CNC(=O)C(C)NC(=O)OCc1ccccc1 (configuration not stated)	-1%	1	-3%[38.3 µM]	-127*	14%
CN(C)CCN1C(=O)C(O)=C(C(=O)c2cc3ccccc3o2)C1c1ccc(N(C)C)cc1 (configuration not stated)	-12%	0	5%	-119*	28µM*
Cc1cc(C)n(-c2cc(N3CCN(C(=O)c4ccc(C(C)(C)C)cc4)CC3)ccc2[N+](=O)[O-])n1	-17%	11	-13%[38.3 µM]	1	?
COc1ccccc1OCCCOc1c(C)cc(C)cc1Br	-27%	.	6%	49	13%
SMILES	HPGD block	IMPase inh	IMPase Li cell	PNC assembly inh	ALDH1A1 block
Cc1nn(-c2ccc(C(=O)Nc3nnc(C4CC4)s3)cc2)c(C)c1Cl	-15%	4	-9%[38.3 µM]	?	9%
O=C(c1cccc(F)c1)N1CCC[C@@]2(CCN(C(c3ccccc3)c3ccccc3)C2)C1	-28%	.	22%	.	8.9µM*
CCOC(CNC(=O)c1ccc(N2CCc3ccccc32)c([N+](=O)[O-])c1)OCC	-19%	.	25%	?	10µM*
Cc1cc(C)nc(NS(=O)(=O)c2ccc(NS(=O)(=O)c3ccccc3)cc2)n1	-7%	-1	-11%[38.3 µM]	-14	-1%
COc1ccc2c(c1)C(=O)[C@H](OC(=O)N[C@H](C)C1CCCCC1)[C@@H](c1ccc(OC)c(Br)c1)O2	-3%	.	8%	.	-9%
O=C(O)/C=C(/C(=O)O)[C@]12CCN3CC4=CCO[C@@H]5CC(=O)N[C@@H]1C5[C@H]4C[C@H]32 (some centres not stated)	-5%	.	?	.	-2%[13.5 µM]
COC(=O)c1ccc(CN2CCN(CC=C(C)C)C(CCO)C2)cc1 (configuration not stated)	.	.	1%	.	20µM*
CC(C)COc1ccc(C(=O)Nc2sc3c(c2C(=O)O)CC(C)(C)OC3)cc1	.	.	-7%	.	20µM*
COC(=O)c1ccccc1NC(=S)NC(=O)COc1ccc(C(C)C)cc1	-14%	.	11%	-23	18µM*
CS(=O)(=O)N(CCc1ccccc1)CC(=O)NCC1CCCO1 (configuration not stated)	-6%	-2	-2%[38.3 µM]	7	1%
Cc1[nH]c2ccc(C(=O)N3CCCCC3)cc2c1C	.	.	-3%	.	3%
Cc1ccc(C)c(NC(=O)CSc2ccc(-c3ccco3)nn2)c1	-21%	2	-22%	-5	3.2µM*
COc1cccc(S(=O)(=O)Nc2cccc(C(=O)N3CCOCC3)c2)c1	-1%	18	32%	6	14µM*
CCOC(=O)c1noc(C)c1C(=O)Nc1nc(C)cc(C)n1	.	.	6%	.	20µM*
Cc1csc(SCC(=O)Nc2cc(S(=O)(=O)N3CCCC3)ccc2Cl)n1	0%	7	-1%[38.3 µM]	?	1.3µM*
COc1ccc(C(C(=O)NCC2CCCO2)N(C(=O)CNC(=O)c2cccs2)c2ccccc2C)cc1OC (configuration not stated)	.	.	8%	.	10%
CCCC(C)NC(=O)c1ccc(F)cc1 (configuration not stated)	?	3	15%[38.3 µM]	-82*	40µM*
O=c1[nH]c(CN2CCOCC2)nc2ccccc12	.	.	0%	.	6%
COc1ccc(C(=O)Nc2cccc(OC)c2)cc1	-24%	9	10%[38.3 µM]	?	?
COc1ccc(-c2nc(-c3ccccc3)oc2NC(C)C)cc1	-6%	.	8%	.	3%
COc1ccc(Nc2nc3ccc(C)cc3nc2-n2nc(C)cc2C)cc1Cl	.	3	.	.	.
Clc1ccccc1Cn1nnc2c(Nc3ccccc3)ncnc21	-23%	-3[9.22 µM]	6%[38.3 µM]	-13	25µM*
Cc1ccc2[nH]c(=O)c(CN(CC3CCCO3)S(=O)(=O)c3cccc4nsnc34)cc2c1 (configuration not stated)	-8%	-7	24%[38.3 µM]	53	20µM*
O=C(NCc1ccco1)C12CN(Cc3ccccc3)CC1C(c1ccc([N+](=O)[O-])cc1)=NO2 (configuration not stated)	-13%	5	9%[38.3 µM]	-1	4µM*
C/C(=N\NC(=O)CCn1nnc2ccccc21)c1ccco1	.	.	.	.	-5%
Cc1oc(-c2ccc(Cl)cc2)cc1-c1nn2c(-c3ccoc3C)nnc2s1	25µM*	2	21%[38.3 µM]	48	20µM*
CCOC(=O)c1c(C)n(S(=O)(=O)c2ccc(C)cc2)c2ccc(NS(=O)(=O)c3ccc(C)cc3)cc12	.	1	.	.	.
COC(=O)c1ccc(CSc2nnc(NCc3ccccc3)s2)o1	14µM*	-4	-3%[38.3 µM]	-29	-14%
